Some compounds were tested as several samples or in several runs, with calls that do not always agree. Calls of active or inactive are those of the source. Rule for the calls: active = hit-call score of the fitted dose curve at least 0.9, where 1 is the maximum; inactive = score below 0.9.

Read-out in experiment [1]: Monokine induced gamma interferon (MIG), CXCL9 (gene 4283)
Kind of experiment: BSK_hDFCGF_MIG: BioMAP Diversity Plus: hDFCGF Assay for Monokine induced gamma interferon (MIG) Biomarker Activity (AID 2283063). Particulars: primary human foreskin fibroblasts; actives raise or lower the signal. In a few lines: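 ELISA read-out of MIG from primary human dermal fibroblasts 24 h post-dosing. Gain or loss of signal fitted bidirectionally, DMSO as baseline.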

Read-out in experiment [2]: Matrix Metallopeptidase 1 (MMP1), MMP1 (gene 4312)
In words: BSK_hDFCGF_MMP1: BioMAP Diversity Plus: hDFCGF Assay for Matrix Metallopeptidase 1 (MMP1) Biomarker Activity (AID 2283064). As to conditions: primary human foreskin fibroblasts; actives raise or lower the signal. The gist of the method: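 MMP1 levels quantified by ELISA 24 h after dosing human dermal fibroblast cultures, with parallel SRB total-protein staining for overt cytotoxicity. Data fitted in both directions against DMSO baseline.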

Read-out in experiment [3]: Vascular cell adhesion molecule 1 (VCAM1), VCAM1 (gene 7412)
Kind of experiment: BSK_hDFCGF_VCAM1: BioMAP Diversity Plus: hDFCGF Assay for Vascular cell adhesion molecule 1 (VCAM1) Biomarker Activity (AID 2283065).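 For AC50: VCAM-1 protein level quantified by ELISA after 24 h chemical exposure.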 As to conditions: primary human foreskin fibroblasts; actives raise or lower the signal. In a few lines:
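Primary human foreskin fibroblasts (hDFCGF system) were dosed with chemical and VCAM-1 was measured by ELISA 24 h later. Bidirectional curve fitting used DMSO as negative control and activity baseline.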

Read-out in experiment [4]: Plasminogen activator inhibitor-1 (PAI1), SERPINE1 (gene 5054)
In words: BSK_hDFCGF_PAI1: BioMAP Diversity Plus: hDFCGF Assay for Plasminogen activator inhibitor-1 (PAI1) Biomarker Activity (AID 2283066). As to conditions: primary human foreskin fibroblasts; actives raise or lower the signal. The gist of the method: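 PAI-1 levels in human dermal foreskin fibroblasts were quantified by ELISA 24 h after dosing, with gain or loss analysed against DMSO. Overt cytotoxicity was checked by sulforhodamine B total-protein staining in parallel cultures.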

Read-out in experiment [5]: Intercellular Adhesion Molecule 1 (ICAM1), ICAM1 (gene 3383)
Kind of experiment: BSK_KF3CT_ICAM1: BioMAP Diversity Plus: KF3CT Assay for Intercellular Adhesion Molecule 1 (ICAM1) Biomarker Activity (AID 2283067). Particulars: primary human keratinocytes with fibroblasts; actives raise or lower the signal. In a few lines: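 Human keratinocyte plus foreskin fibroblast primary co-culture was exposed to chemical for 24 h. ICAM-1 was then quantified by ELISA, and the data were fit bidirectionally against DMSO as the negative control and baseline.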

Read-out in experiment [6]: Interferon-gamma inducible Protein 10 (IP10), CXCL10 (gene 3627)
Kind of experiment: BSK_KF3CT_IP10: BioMAP Diversity Plus: KF3CT Assay for Interferon-gamma inducible Protein 10 (IP10) Biomarker Activity (AID 2283068). Particulars: primary human keratinocytes with fibroblasts; actives raise or lower the signal. In a few lines:
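KF3CT co-culture (keratinocytes + foreskin fibroblasts), 24 h compound, IP-10 by ELISA; bidirectional fit vs DMSO baseline.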

A short description of experiment [7]: BSK_KF3CT_SRB: Viability Assessment in the BioMAP Diversity Plus: KF3CT Assay (AID 2283069).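 Note: read 24 h after compound addition.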 As to conditions: primary human keratinocytes with fibroblasts. In a few lines: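 Cytotoxicity was gauged by SRB staining (0.1% SRB, 10% TCA fixation, 560 nm) of parallel cultures at 24 h. The cells were primary human skin keratinocytes co-cultured with fibroblasts, and activity was fitted in both directions against DMSO.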

Read-out in experiment [8]: Interleukin-1 alpha (IL1a), IL1A (gene 3552)
Kind of experiment: BSK_KF3CT_IL1a: BioMAP Diversity Plus: KF3CT Assay for Interleukin-1 alpha (IL1a) Biomarker Activity (AID 2283070). Particulars: primary human keratinocytes with fibroblasts; actives raise or lower the signal. In a few lines:
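IL-1a was detected by ELISA 24 h after chemical treatment of a co-culture of human skin keratinocytes and foreskin fibroblasts. Gain or loss of signal was fitted against the DMSO baseline.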

Read-out in experiment [9]: TIMP metallopeptidase inhibitor 2 (TIMP2), TIMP2 (gene 7077)
In words: BSK_KF3CT_TIMP2: BioMAP Diversity Plus: KF3CT Assay for TIMP metallopeptidase inhibitor 2 (TIMP2) Biomarker Activity (AID 2283071). As to conditions: primary human keratinocytes with fibroblasts; actives raise or lower the signal. The gist of the method:
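TIMP-2 measured by ELISA at 24 h in human keratinocyte/fibroblast primary co-cultures exposed to chemicals. Both increases and decreases were fitted against DMSO. Parallel cultures were stained with SRB for total protein as an overt-cytotoxicity check.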

Read-out in experiment [10]: Transforming growth factor beta 1 (TGFb1), TGFB1 (gene 7040)
Kind of experiment: BSK_KF3CT_TGFb1: BioMAP Diversity Plus: KF3CT Assay for Transforming growth factor beta 1 (TGFb1) Biomarker Activity (AID 2283072). Particulars: primary human keratinocytes with fibroblasts; actives raise or lower the signal. The gist of the method: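 ELISA quantifies TGF-b1 at 24 h post-dose in a primary human skin co-culture of keratinocytes and fibroblasts, with gain or loss judged against DMSO. Parallel SRB total-protein staining flags overt cytotoxicity.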

Read-out in experiment [11]: C-C motif chemokine 2 (Homo sapiens) (UniProt P13500)
Kind of experiment: BSK_KF3CT_MCP1: BioMAP Diversity Plus: KF3CT Assay for Monocyte Chemoattractant Protein 1 (MCP1/CCL2) Biomarker Activity (AID 2283073). As to conditions: primary human keratinocytes with fibroblasts; actives raise or lower the signal. In a few lines:
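Human keratinocyte plus foreskin fibroblast primary co-culture exposed to chemical for 24 h. MCP-1 levels measured by ELISA. Bidirectional curve fitting relative to DMSO negative control as baseline.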

Read-out in experiment [12]: Matrix Metallopeptidase 9 (MMP9), MMP9 (gene 4318)
In words: BSK_KF3CT_MMP9: BioMAP Diversity Plus: KF3CT Assay for Matrix Metallopeptidase 9 (MMP9) Biomarker Activity (AID 2283074). As to conditions: primary human keratinocytes with fibroblasts; actives raise or lower the signal. In a few lines:
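MMP-9 quantified by ELISA after 24 h chemical treatment of primary human skin keratinocyte/fibroblast co-cultures; gain or loss fitted against DMSO, with parallel SRB staining (0.1% SRB, 560 nm) for overt cytotoxicity.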

Read-out in experiment [13]: urokinase plasminogen activator (uPA), PLAU (gene 5328)
In words: BSK_KF3CT_uPA: BioMAP Diversity Plus: KF3CT Assay for urokinase plasminogen activator (uPA) Biomarker Activity (AID 2283075). Particulars: primary human keratinocytes with fibroblasts; actives raise or lower the signal. In a few lines:
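ELISA read-out of uPA 24 h after dosing human skin keratinocytes co-cultured with foreskin fibroblasts. Signal change fitted both ways relative to DMSO; sulforhodamine B on parallel cultures marks overt cytotoxicity.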

Read-out in experiment [14]: CD40, CD40 (gene 958)
Kind of experiment: BSK_LPS_CD40: BioMAP Diversity Plus: LPS Assay for CD40 Biomarker Activity (AID 2283076). Particulars: primary human HUVEC with PBMC; actives raise or lower the signal. In a few lines:
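Primary human umbilical vein endothelial cells co-cultured with peripheral blood mononuclear cells, LPS-stimulated, were dosed with chemical and read 24 h later. CD40 levels were measured by ELISA and fitted bidirectionally against DMSO as negative control and baseline.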

Read-out in experiment [15]: E-selectin (Homo sapiens) (UniProt P16581)
Kind of experiment: BSK_LPS_Eselectin: BioMAP Diversity Plus: LPS Assay for Eselectin Biomarker Activity (AID 2283077). Particulars: primary human HUVEC with PBMC; actives raise or lower the signal. The gist of the method:
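Human umbilical vein endothelial cells co-cultured with peripheral blood mononuclear cells under LPS stimulation; E-selectin measured by ELISA 24 h after chemical dosing. Activity fitted bidirectionally against DMSO as negative control and baseline.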

Read-out in experiment [16]: Interleukin-8 (IL8), CXCL8 (gene 3576)
Kind of experiment: BSK_LPS_IL8: BioMAP Diversity Plus: LPS Assay for Interleukin-8 (IL8) Biomarker Activity (AID 2283078). As to conditions: primary human HUVEC with PBMC; actives raise or lower the signal. The gist of the method: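 Human umbilical vein endothelial cells co-cultured with PBMC were stimulated with LPS; IL-8 levels were measured by ELISA 24 h after chemical dosing. Activity was fitted bidirectionally against DMSO as negative control and baseline.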

A short description of experiment [17]: BSK_LPS_SRB: Viability Assessment in the BioMAP Diversity Plus: LPS Assay (AID 2283079).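 Note: total protein by sulforhodamine B absorbance as a cytotoxicity measure; measured one day after compound addition; fitted in both directions against DMSO so loss or gain of signal counts.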 As to conditions: primary human HUVEC with PBMC. In a few lines: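 Human umbilical vein endothelial cells co-cultured with PBMC (LPS system) were dosed for 24 h. Total protein was stained with 0.1% sulforhodamine B after 10% TCA fixation, read at 560 nm, and fitted bidirectionally against DMSO baseline.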

Read-out in experiment [18]: Interleukin-1 alpha (IL1a), IL1A (gene 3552)
Kind of experiment: BSK_LPS_IL1a: BioMAP Diversity Plus: LPS Assay for Interleukin-1 alpha (IL1a) Biomarker Activity (AID 2283080). Particulars: primary human HUVEC with PBMC; actives raise or lower the signal. The gist of the method:
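Human umbilical vein endothelial cells co-cultured with peripheral blood mononuclear cells were LPS-stimulated and exposed to test chemicals for 24 h. IL-1 alpha was quantified by ELISA, with bidirectional curve fitting against DMSO as the negative control and baseline.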

Read-out in experiment [19]: Monocyte Chemoattractant Protein-1 (MCP1), CCL2 (gene 6347)
In words: BSK_LPS_MCP1: BioMAP Diversity Plus: LPS Assay for Monocyte Chemoattractant Protein-1 (MCP1) Biomarker Activity (AID 2283081). As to conditions: primary human HUVEC with PBMC; actives raise or lower the signal. The gist of the method:
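HUVEC plus PBMC co-culture (human primary cells, LPS system) exposed to test chemical for 24 h; MCP-1 measured by ELISA. Bidirectional curve fitting against DMSO baseline; parallel SRB total-protein staining flags overt cytotoxicity.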

A short description of experiment [20]: BSK_LPS_PGE2: BioMAP Diversity Plus: LPS Assay for Prostaglandin E2 (PGE2) Biomarker Activity (AID 2283082). As to conditions: primary human HUVEC with PBMC; actives raise or lower the signal. In a few lines: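 PGE2 release measured by ELISA in an LPS-activated co-culture of human umbilical vein endothelial cells and peripheral blood mononuclear cells, read at 24 h post-dosing. DMSO served as baseline for bidirectional curve fitting.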

Chain of E-selectin (Homo sapiens) (P16581 whole entry, looked up): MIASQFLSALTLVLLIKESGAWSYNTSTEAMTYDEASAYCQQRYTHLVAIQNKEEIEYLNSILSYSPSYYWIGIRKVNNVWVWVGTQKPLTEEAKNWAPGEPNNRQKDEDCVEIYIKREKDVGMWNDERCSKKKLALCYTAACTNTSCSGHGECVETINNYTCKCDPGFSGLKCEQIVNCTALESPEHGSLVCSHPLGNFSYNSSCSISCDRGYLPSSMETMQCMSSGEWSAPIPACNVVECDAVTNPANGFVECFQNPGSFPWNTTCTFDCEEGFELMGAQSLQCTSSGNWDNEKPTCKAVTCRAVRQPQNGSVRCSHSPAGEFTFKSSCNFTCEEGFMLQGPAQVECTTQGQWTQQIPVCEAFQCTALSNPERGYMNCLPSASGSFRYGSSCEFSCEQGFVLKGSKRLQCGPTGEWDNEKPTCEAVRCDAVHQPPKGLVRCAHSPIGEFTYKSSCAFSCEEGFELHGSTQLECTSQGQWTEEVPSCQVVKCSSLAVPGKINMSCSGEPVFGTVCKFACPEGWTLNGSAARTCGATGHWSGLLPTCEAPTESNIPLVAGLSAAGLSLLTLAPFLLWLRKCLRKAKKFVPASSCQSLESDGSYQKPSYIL

Take `OCc1ccccc1`: the outcome in experiment [1], in experiment [2], in [3], in experiment [4], in [5] and in [6] was inactive. Moreover, the result in experiment [7], in experiment [8], in experiment [9], in experiment [10], in [11] and in experiment [12] was inactive. For the same compound, the result in experiment [13], in [14], in [15], in experiment [16], in experiment [17] and in [18] was inactive. Moreover, the result in experiment [19] and in experiment [20] was inactive.
With `Cc1ncc([C@@H](CCCCCCc2ccc3c(n2)NCCC3)CC(=O)O)cn1`, the outcome in experiment [1], in experiment [2], in [3], in experiment [4], in experiment [5] and in experiment [6] was inactive. The result in experiment [7], in experiment [8], in [9], in experiment [10], in [11] and in [12] was inactive. For the same compound, the result in [13], in experiment [14], in [15], in [16], in [17] and in experiment [18] was inactive. Besides, the result in experiment [19] and in experiment [20] was inactive.
The term AC50 denotes the concentration at which the activity in the assay is half-maximal. Regarding `FC(F)(F)C(F)(F)C(F)(F)C(F)(F)C(F)(F)C(F)(F)I`, the result in [1], in [2], in [3], in [4], in [5] and in experiment [6] was inactive. Also, the outcome in [7], in experiment [8], in [9], in experiment [11], in experiment [12] and in experiment [13] was inactive. Further, the result in experiment [14], in [15], in [16], in experiment [17], in [18] and in [19] was inactive. Further, the outcome in experiment [20] was inactive. Besides, in experiment [3], the concentration at half-maximal activity (AC50) was 48.3 µM (active).
Turning to `c1ccc2c(c1)-c1cccc3c1c-2cc1ccccc13`, the result in experiment [1], in experiment [3], in experiment [4], in experiment [5], in [6] and in [7] was inactive. Further, the result in [8], in [9], in [10], in experiment [11], in experiment [12] and in experiment [13] was inactive. Besides, the result in [14], in experiment [15], in [16], in experiment [17], in experiment [18] and in experiment [19] was inactive. For the same compound, in experiment [20], the result was inactive. Also, in experiment [2], the concentration at half-maximal activity (AC50) was 6.72 µM (active).
As to `c1ccc2ncccc2c1`, the result in experiment [1], in experiment [2], in [3], in experiment [4], in experiment [5] and in experiment [6] was inactive. In addition, the result in experiment [7], in experiment [8], in experiment [9], in experiment [10], in experiment [11] and in experiment [12] was inactive. The result in [13], in [14], in experiment [15], in experiment [16], in experiment [17] and in [18] was inactive. Moreover, the outcome in [19] and in experiment [20] was inactive.
`COS(C)(=O)=O`: the result in experiment [1], in [2], in [3], in [4], in experiment [5] and in experiment [6] was inactive. The result in experiment [7], in experiment [8], in experiment [9], in experiment [10], in [11] and in [12] was inactive. Besides, the result in experiment [13], in experiment [14], in experiment [15], in [16], in [17] and in [18] was inactive. Further, the outcome in experiment [19] and in [20] was inactive.

Source of the values: PubChem BioAssay (EPA / NIEHS).
